Screening data as filed in PubChem.
CYP2C19 act: human CYP2C19 activators, primary screen, biochemical, luminescence | Cytochrome P450 2C19 (Homo sapiens), P33261 | 96,000 tested, under 10 active | recombinant CYP2C19, luciferin-H EGE luminescence; stronger effect = higher value; 0 = fully inhibited enzyme, 1 = untreated enzyme | activation factor at 5 µM;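 active = activation factor of at least 2 at 5 µM in the primary screen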
CYP2C9 act: human CYP2C9 activators, primary screen, biochemical, luminescence; recombinant CYP2C9, luciferin-H conversion; stronger effect = higher value; factor 1 = untreated enzyme, 0 = blocked; hit rate 1.4% among 96,000; activation factor at 5 µM; Cytochrome P450 2C9 (Homo sapiens), P11712;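 active = activation factor of 2 or more for CYP2C9 at a 5 µM dose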
Target sequence (P11712 whole entry, looked up): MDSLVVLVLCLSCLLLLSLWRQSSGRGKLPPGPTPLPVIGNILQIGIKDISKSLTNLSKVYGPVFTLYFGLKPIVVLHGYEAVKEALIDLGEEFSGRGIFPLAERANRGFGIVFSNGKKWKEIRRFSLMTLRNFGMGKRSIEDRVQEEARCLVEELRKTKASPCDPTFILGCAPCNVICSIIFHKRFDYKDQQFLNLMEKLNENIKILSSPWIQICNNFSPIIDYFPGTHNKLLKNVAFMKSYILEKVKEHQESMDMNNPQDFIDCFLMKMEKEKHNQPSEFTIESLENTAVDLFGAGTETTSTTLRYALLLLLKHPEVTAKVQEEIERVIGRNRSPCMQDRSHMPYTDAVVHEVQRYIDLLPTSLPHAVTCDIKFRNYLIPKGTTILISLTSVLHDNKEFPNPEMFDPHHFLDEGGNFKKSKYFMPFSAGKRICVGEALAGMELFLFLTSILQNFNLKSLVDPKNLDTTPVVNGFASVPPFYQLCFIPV
PostGolgi ctrl: growth inhibition of yeast control strain, primary screen, counter-screen for post-Golgi transport modulator project; efflux-deficient yeast background strain, growth absorbance A615, 16 h; inhibition, % at 10 µM; hit rate 5% among 98,000; AID 738, 2007
CYP2C19 inhib: blockers of cytochrome P450 2C19 activity – biochemical, luminescence, ADME assay, primary screen | inhibition, % at 5 µM | hit rate 21% among 96,000 | P33261 | AID 778, 2007 | CYP2C19 Supersomes, luciferin-H EGE luminescence, 30 min;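 active = CYP2C19 inhibition above a set limit at 5 µM in the primary screen, cut at about 50% in these data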
PostGolgi yeast: phenotypic screen on post-Golgi transport, primary screen; post-Golgi transport phenotypic cell assay; inhibition, % at 10 µM; hit rate 0.9% among 98,000; AID 739, 2007;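 also: yeast cells grown in 1536-well plates; yeast grown about 18 h at 30C before absorbance read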
CYP2C9 inh: blockers of cytochrome P450 2C9 activity – biochemical, luminescence, ADME assay, primary screen; AID 777, 2007; hit rate 20% among 96,000; P11712; CYP2C9 Supersomes, luciferin-H conversion; inhibition, % at 5 µM;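 active = blocking of liver enzyme CYP2C9 beyond about 50% at 5 µM, limit read from the data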
Each line names hits and unclear results; the compound was inactive in the other large screens. Only some compounds are listed: those with a hit (about 32% of all), similar ones and a draw of the others. Rule as the data show it, unless noted: active = inhibition above about 30%; inactive = the rest.

Cc1ccc(Nc2nc(N)nc(CSc3nccn3C)n2)cc1	none
N#Cc1c(N)c(C#N)c(-c2ccc3c(c2)OCO3)c2c1CCCC2	none
N#Cc1c(-c2ccco2)nc(SCC(=O)Nc2ccc(S(N)(=O)=O)cc2)[nH]c1=O	CYP2C9 inh 50.4
O=C(c1ccccc1)N(Cc1cccs1)C1CCS(=O)(=O)C1 (configuration not stated)	none
CC1Cc2cc(/C(O)=C3/C(=O)C(=O)N(Cc4ccco4)C3c3cccs3)ccc2O1 (configuration not stated)	none
COCCCNC(=O)C(C#N)c1nc2ccccc2nc1N1CCN(Cc2ccccc2)CC1 (configuration not stated)	CYP2C19 inhib 92, CYP2C9 inh 93
OCCN1CCN(c2nc(-c3ccccc3)nc3c2oc2ccccc23)CC1	CYP2C19 inhib 86, CYP2C9 inh 65
Cc1onc(-c2ccccc2)c1C(=O)OCC(=O)Nc1ccc2c(c1)OCO2	CYP2C19 inhib 54, CYP2C9 inh 52
Cc1cccc(NC(=O)NCCc2c[nH]c3ccccc23)c1	CYP2C19 inhib 93
COC(=O)c1ccc(Oc2nc(C(N)=O)cc(-c3ccccc3)n2)cc1	none
COc1ccc(N2CCN(c3nc(NC(C)(C)C)nc(N4CCCCC4)n3)CC2)cc1	none
CC(C)(NO)/C(=N/O)c1ccc(Br)cc1	CYP2C19 inhib 64
Cc1cccc(NC(=O)C2(c3ccccc3)CC2(Cl)Cl)c1 (configuration not stated)	PostGolgi ctrl 35, CYP2C19 inhib 61, CYP2C9 inh 52
O=C(CCCc1ccccc1)Nc1cccc2c1CCCC2	CYP2C9 act 2.6, PostGolgi ctrl 36.8
CCCCCn1c(N(C)Cc2ccccc2)nc2c1c(=O)[nH]c(=O)n2C	none
COc1ccc(CNC(=O)C2CCCN2S(=O)(=O)c2ccc(S(=O)(=O)N(C)C)cc2)cc1 (configuration not stated)	none
N#Cc1c(N2CCN(C(=O)c3ccccc3Cl)CC2)nc(-c2ccccc2)c2c1CCCC2	CYP2C19 inhib 50.3, CYP2C9 inh 64.0
O=C(COc1ccc(S(=O)(=O)N2CCOCC2)cc1)Nc1ccc2c(c1)OCCO2	none
CCCNc1cc(C)oc(=O)c1C(=O)CCC	CYP2C9 act 2
O=C1Nc2ncccc2OC1CCO (configuration not stated)	none
C=CCn1c(CNC(=O)c2ccccc2C)nnc1SCC(=O)NC1CCCC1	none
Cc1ccc(N2C(=O)CC(Sc3nc4ccccc4o3)C2=O)cc1Cl (configuration not stated)	PostGolgi ctrl 38.5
CCOc1ccc2nc(NC(=O)C(CC)Sc3nc(C)cc(=O)[nH]3)sc2c1 (configuration not stated)	CYP2C9 inh 68
CC(=O)c1c(C(C)=O)c(C)n(Cc2ccc3c(c2)OCO3)c1C	CYP2C19 inhib 75.4, CYP2C9 inh 54.6
CCn1cc([N+](=O)[O-])c(C(=O)Nc2c(C)nn(Cc3c(F)c(F)c(F)c(F)c3F)c2C)n1	none
c1nc(N2CCN(Cc3ccc4c(c3)OCO4)CC2)c2[nH]cnc2n1	none
Cc1ccc2[nH]c3c(=O)n(CCN4CCNCC4)cnc3c2c1	none
O=C(CN1CCN(S(=O)(=O)c2ccc(Br)cc2)CC1)Nc1ccc2c(c1)OCO2	CYP2C19 inhib 81, CYP2C9 inh 63
CC1CC(=O)N(CC(=O)NCc2ccc3c(c2)OCO3)c2ccccc2S1 (configuration not stated)	CYP2C19 inhib 100
CCOc1ccc(-c2n[nH]c(C)c2Oc2ccccc2OC)c(O)c1	CYP2C19 inhib 99, CYP2C9 inh 89
COc1cccc(/C=c2/s/c(=C(\C#N)C(=O)N3CCOCC3)n(-c3ccccc3)c2=O)c1	none
COc1ccc(C(=O)NCC(C)CN(C)C)cc1 (configuration not stated)	none
CSC1=NCCN1C(=O)c1cccc(Br)c1	none
COCCCNC(=O)c1ccccc1NS(C)(=O)=O	none
Cc1ccccc1S(=O)(=O)NNC(=O)C(=O)NNc1ccccn1	none
Cc1ccc(-c2cc(-c3cccs3)[nH]n2)c(O)c1	none
O=C1CSC(c2cn(-c3ccccc3)nc2-c2cc3ccccc3oc2=O)N1Cc1ccccc1 (configuration not stated)	none
O=C(CSc1ccccn1)N1CCN(c2cccc(Cl)c2)CC1	CYP2C19 inhib 72
